Bioassay records deposited in PubChem by several laboratories.
In the library only some 4.2% were active in any assay of this set; here they are far more common.
RecA splice inh = Mtb RecA intein splicing inhibition. P9WHJ3. cell-free RecA intein splicing, fluorescence. inhibition, % (concentration not given with the values). actives 0.75% (n = 290,000). AID 2221; in the data active = inhibition above about 30%
Target sequence (P9WHJ3 whole entry, looked up, canonical isoform): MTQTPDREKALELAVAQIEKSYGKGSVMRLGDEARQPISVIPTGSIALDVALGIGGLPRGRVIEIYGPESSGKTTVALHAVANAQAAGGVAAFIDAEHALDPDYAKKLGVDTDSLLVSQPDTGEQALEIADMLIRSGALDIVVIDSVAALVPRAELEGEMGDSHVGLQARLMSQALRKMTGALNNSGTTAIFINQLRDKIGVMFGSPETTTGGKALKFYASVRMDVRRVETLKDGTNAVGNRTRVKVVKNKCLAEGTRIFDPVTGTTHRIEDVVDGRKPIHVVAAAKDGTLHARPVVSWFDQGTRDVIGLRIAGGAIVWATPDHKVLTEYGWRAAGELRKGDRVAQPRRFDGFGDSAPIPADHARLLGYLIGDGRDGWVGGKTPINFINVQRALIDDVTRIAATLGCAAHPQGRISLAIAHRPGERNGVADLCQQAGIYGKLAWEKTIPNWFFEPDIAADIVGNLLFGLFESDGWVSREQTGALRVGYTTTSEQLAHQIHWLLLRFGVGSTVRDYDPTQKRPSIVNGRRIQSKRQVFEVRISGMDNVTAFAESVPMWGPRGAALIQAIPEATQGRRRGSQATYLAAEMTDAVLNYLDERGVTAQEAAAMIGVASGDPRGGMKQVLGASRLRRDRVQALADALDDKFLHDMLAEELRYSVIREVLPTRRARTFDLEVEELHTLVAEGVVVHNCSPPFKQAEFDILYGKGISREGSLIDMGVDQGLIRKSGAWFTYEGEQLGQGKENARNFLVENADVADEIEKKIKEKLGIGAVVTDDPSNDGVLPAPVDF
CCHFV vOTU inh = CCHFV vOTU protease inhibition. Pep-AMC fluorescence. actives 0.55% (n = 370,000). AID 651958. inhibition, % at 11.5 µM
GDH-TPI counter = GDH-TPI coupled enzyme inhibition counter-screen. actives 1.2% (n = 360,000). GDH-TPI coupled enzyme counterscreen, NADH absorbance. inhibition, % at 4.8 µM. AID 588335
FBA Mtb inh = inhibitors of M. tuberculosis fructose-bisphosphate aldolase | purified M. tuberculosis FBA, fluorescence read-out | P9WQA3 | actives 2.3% (n = 360,000) | inhibition, % at 1 µM; in the data active = inhibition above about 27%
Mtb bLac sens = beta-lactam sensitization of Mtb H37Rv; M. tuberculosis H37Rv growth with meropenem, percent inhibition; inhibition, % at 25 µM; actives 0.27% (n = 330,000); call rule not given here;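 note: growth measured after seven days incubation then overnight dye step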
Hits are given with their value. Cut-off read from the data, not from the text of the source, unless noted: active = inhibition above about 30%; inactive = the rest.

For Cc1cccn2c(=O)c3cc(C(=O)NCc4ccco4)c(=N)n(C(C)C)c3nc12 the results were RecA splice inh inactive, CCHFV vOTU inh inactive, GDH-TPI counter inactive, FBA Mtb inh active and Mtb bLac sens inactive.
Cn1c(C(=O)NCCC2=CCCCC2)cc2c(=O)n3ccccc3nc21 was read as CCHFV vOTU inh inactive, GDH-TPI counter inactive, FBA Mtb inh 114 and Mtb bLac sens inactive.
`COc1ccc(C(=O)NCCS(=O)(=O)N2CCCCCC2)cc1` gave RecA splice inh inactive, CCHFV vOTU inh inactive, GDH-TPI counter inactive, FBA Mtb inh inactive and Mtb bLac sens inactive.
O=C(CCl)Nc1cn(-c2ccccc2)nc1-c1ccccc1 was read as RecA splice inh 40.2, CCHFV vOTU inh inactive, GDH-TPI counter inactive, FBA Mtb inh inactive and Mtb bLac sens inactive.
For C/C(C=Nn1c(-c2ccc(F)cc2)n[nH]c1=S)=C/c1ccco1 the results were CCHFV vOTU inh inactive.
`COc1ccc(-c2c(-c3cc(OC)cc(OC)c3)n(C)c3ccc(-c4ccc5cc[nH]c5c4)cc23)cc1` gave CCHFV vOTU inh inactive, GDH-TPI counter 35, FBA Mtb inh 114 and Mtb bLac sens inactive.
Cc1ccc(C=NNC(=O)c2cc(-c3cccnc3)nc3ccccc23)o1 was read as CCHFV vOTU inh inactive, GDH-TPI counter 34.4, FBA Mtb inh inactive and Mtb bLac sens inactive.
`Cc1cc2oc(=O)cc(CN3CCOCC3)c2c(C)c1Cl` gave RecA splice inh inactive, CCHFV vOTU inh inactive, GDH-TPI counter inactive, FBA Mtb inh 136.7 and Mtb bLac sens inactive.
Screening Nc1cccc(-c2nc3ccc(C(=O)c4ccccc4)cc3[nH]2)c1 returned RecA splice inh inactive, CCHFV vOTU inh inactive, GDH-TPI counter inactive, FBA Mtb inh inactive and Mtb bLac sens inactive.
For COC(=O)Nc1nn(-c2ccc(OC)cc2)c(=O)c(C#N)c1C the results were RecA splice inh 39.6, CCHFV vOTU inh inactive, GDH-TPI counter inactive, FBA Mtb inh inactive and Mtb bLac sens inactive.
Screening CCCCNC(=O)c1nc(C2CCN(S(=O)(=O)c3ccc(Cl)cc3)CC2)oc1-c1ccccc1 returned CCHFV vOTU inh inactive.
Screening Cc1cc(-c2nc3cc(F)ccc3s2)ccc1N returned CCHFV vOTU inh inactive and GDH-TPI counter 38.1.
For CC1=NN(c2ccccc2)C(=O)C1N=Nc1ccc(C)cc1 (configuration not stated) the results were RecA splice inh inactive and Mtb bLac sens inactive.
For Cc1nc2ccc(C(=O)Nc3ccccc3Cl)cc2s1 the results were RecA splice inh inactive, CCHFV vOTU inh inactive, GDH-TPI counter inactive, FBA Mtb inh inactive and Mtb bLac sens inactive.
Screening CCCC[C@H](C(=O)N(CC)c1ccccc1)[C@@H](O)c1ccc(C(C)=O)cc1 returned CCHFV vOTU inh inactive.
Screening Cc1ccc(Cn2nnc3c2-c2cc(F)ccc2S(=O)(=O)N(C(C)(C)C)C3)cc1 returned CCHFV vOTU inh inactive.
For CCNc1nc(C)c2cc(Br)c(=O)n(CC)c2n1 the results were RecA splice inh inactive, CCHFV vOTU inh inactive, GDH-TPI counter 39.9, FBA Mtb inh 155.8 and Mtb bLac sens inactive.
For COc1cc(C2Nc3ccccc3C(=O)N2NS(C)(=O)=O)c([N+](=O)[O-])cc1OC (configuration not stated) the results were RecA splice inh inactive, CCHFV vOTU inh inactive, GDH-TPI counter inactive, FBA Mtb inh inactive and Mtb bLac sens inactive.
`COCc1cc(C)nc2sc(C(=O)Nc3nccs3)c(N)c12` gave RecA splice inh inactive, CCHFV vOTU inh inactive, GDH-TPI counter inactive, FBA Mtb inh inactive and Mtb bLac sens inactive.
Screening Cc1ccc(C(=O)NC(C#N)=C(Cl)Cl)cc1 returned RecA splice inh 33.2 and CCHFV vOTU inh inactive.
Screening COC(=O)c1sccc1-c1ccc(C(=O)Nc2cccnc2)o1 returned RecA splice inh inactive, CCHFV vOTU inh inactive, GDH-TPI counter 33.6, FBA Mtb inh inactive and Mtb bLac sens inactive.
Screening Cc1c(-c2cccc(NC(=O)c3ccco3)c2)nc2ncccn12 returned RecA splice inh inactive, CCHFV vOTU inh inactive, GDH-TPI counter inactive, FBA Mtb inh active and Mtb bLac sens inactive.
Screening O=C(/C=C/c1cccs1)Nc1nc(-c2ccccc2)cs1 returned RecA splice inh inactive, CCHFV vOTU inh inactive, GDH-TPI counter inactive, FBA Mtb inh inactive and Mtb bLac sens inconclusive.
N#CC(C#N)=Cc1cccnc1 was read as RecA splice inh inactive, CCHFV vOTU inh inactive, GDH-TPI counter inactive, FBA Mtb inh inactive and Mtb bLac sens inactive.
For CCOC(=O)c1cc(-c2cccs2)nc2c1c(C)nn2-c1ccccn1 the results were RecA splice inh inactive, CCHFV vOTU inh inactive, GDH-TPI counter 36.6, FBA Mtb inh inactive and Mtb bLac sens inactive.
`Cc1cccc(/C=N\Nc2cn[nH]c(=O)c2Cl)c1` gave RecA splice inh inactive, CCHFV vOTU inh inactive, GDH-TPI counter 43.7, FBA Mtb inh inactive and Mtb bLac sens inactive.
`Cc1nc2ccccn2c(=O)c1NC(=O)COc1ccccc1` gave CCHFV vOTU inh inactive, GDH-TPI counter 31 and FBA Mtb inh inactive.
`CN(C)CCNc1oc(-c2ccccc2F)nc1C#N` gave RecA splice inh inactive, CCHFV vOTU inh inactive, GDH-TPI counter inactive, FBA Mtb inh 145 and Mtb bLac sens inactive.
Cc1nc(-c2cccc(NC(=O)c3cccs3)c2)cs1 was read as RecA splice inh inactive, CCHFV vOTU inh inactive, GDH-TPI counter inactive, FBA Mtb inh inactive and Mtb bLac sens inactive.
Screening COc1ccc(N2CCN(CCCNC(=O)C(=O)c3c(C)[nH]c4ccccc34)CC2)cc1 returned RecA splice inh inactive, CCHFV vOTU inh inactive, GDH-TPI counter inactive, FBA Mtb inh inactive and Mtb bLac sens inactive.
For COc1ccccc1C(=O)NC1CCCCN(Cc2ccc(Cl)cc2)C1=O (configuration not stated) the results were CCHFV vOTU inh inactive.
Screening COc1ccc(C2=CC(=O)CC(C)(C)C2)cc1OC returned CCHFV vOTU inh inactive, GDH-TPI counter 35, FBA Mtb inh inactive and Mtb bLac sens inactive.
For CC(/C=C/c1ccco1)=N/NC(=O)c1ccccc1Cl the results were RecA splice inh inactive, CCHFV vOTU inh inactive, GDH-TPI counter 32, FBA Mtb inh inactive and Mtb bLac sens inactive.
For CCOC(=O)c1c(-c2ccccc2)oc2ccc(OCC(=O)O)cc12 the results were RecA splice inh inactive, CCHFV vOTU inh inactive, GDH-TPI counter inactive, FBA Mtb inh 161.2 and Mtb bLac sens inactive.
Clc1ccc(Cn2cc(/C=N/n3cnnc3)c3ccccc32)c(Cl)c1 was read as RecA splice inh inactive, CCHFV vOTU inh inactive, GDH-TPI counter inactive, FBA Mtb inh inactive and Mtb bLac sens inactive.
Screening COCC(=O)N1CCCC(C(=O)c2ccc3c4c(cccc24)CC3)C1 (configuration not stated) returned RecA splice inh inactive, CCHFV vOTU inh inactive, GDH-TPI counter 39.0, FBA Mtb inh inactive and Mtb bLac sens inactive.
Screening CCN1C(=O)[C@@H]2[C@@H](c3ccc(-c4cc(C(C)=O)cs4)cc3)N3CCC[C@@]3(C(=O)OC)[C@@H]2C1=O returned CCHFV vOTU inh inactive, GDH-TPI counter 36 and FBA Mtb inh inactive.
CCCCN1CCS(=O)(=O)N(Cc2cn(Cc3ccccc3Br)nn2)C(C(=O)OC)C1 (configuration not stated) was read as CCHFV vOTU inh inactive.
